The record followed here is PubChem BioAssay (NCI).

About 79,000 compounds went through this panel and 15% of them were active in at least one assay; those are over-represented in the sample as a whole. Active and inactive are the calls of the source. Cut-off read from the data, not from the text of the source: active = growth inhibition above about 70%; inactive = the rest.

A short description of test [1]: NCI Yeast Anticancer Drug Screen. Data for the rad50 strain (AID 155).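 Note: 0% = growth of vehicle-only cultures of the same strain.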 The note with it: S. cerevisiae rad50 strain growth inhibition, active compounds read high. The procedure, abridged: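 Compounds were tested on a yeast strain with an engineered DNA damage repair alteration; the reported value is growth inhibition normalised to vehicle treatment.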
Test [2] is described as follows: NCI Yeast Anticancer Drug Screen. Data for the mec2-1 strain (AID 157). The note with it: S. cerevisiae mec2-1 strain, active compounds read high. An outline of the steps: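 Mutant yeast (mec2-1) grown with compound; growth inhibition relative to vehicle control reported.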
A short description of test [3]: NCI Yeast Anticancer Drug Screen. Data for the sgs1 mgt1 strain (AID 161).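 Note: 0% = growth of cultures given vehicle only.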 The note with it: S. cerevisiae sgs1 mgt1 strain, active compounds read high. An outline of the steps:
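This yeast growth screen uses a strain with defined DNA-repair lesions; compound-treated growth is compared with vehicle-treated growth.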

Test [4] can be described thus: NCI Yeast Anticancer Drug Screen. Data for the cln2 rad14 strain (AID 165).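 Note: 0% = growth equal to vehicle treated cultures.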 Conditions: S. cerevisiae cln2 rad14 strain, active compounds read high. An outline of the steps: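 Readout is yeast growth inhibition versus vehicle-treated controls, using a strain with cln2 and rad14 alterations exposed to compound.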
Test [5] can be described thus: NCI Yeast Anticancer Drug Screen. Data for the bub3 strain (AID 167). The note with it: S. cerevisiae bub3 mutant strain, active compounds read high. An outline of the steps:
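Growth of a checkpoint-deficient yeast mutant is measured after compound exposure. Values represent inhibition relative to vehicle.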

The nature of test [6]: NCI Yeast Anticancer Drug Screen. Data for the mlh1 rad18 strain (AID 175). Conditions: S. cerevisiae mlh1 rad18 strain growth inhibition, active compounds read high. An outline of the steps: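 Genetically defined yeast (DNA repair-deficient) exposed to compounds; growth inhibition determined relative to vehicle.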
[7] abbreviates: at 5.0 µM (retest, dose inferred, filed as 0.5).
[8] abbreviates: at 50.0 µM (retest, dose inferred, filed as 5.0).

On to `Cc1ccc2c(c1)-c1c(c3c(c4c1-c1cc(C)ccc1CC4)C(=O)OC3=O)CC2`, for which the growth inhibition is 14% (inactive) in test [1] (setting [7]); 72% (active) in test [1] (setting [8]); 43.9% (inactive) in test [1] (at 50.0 µM); 10% (inactive) in test [2] (setting [7]); 43% (inactive) in test [2] (setting [8]); 16.7% (inactive) in test [2] (at 50.0 µM). Moreover, the growth inhibition is 2% (inactive) in test [3] (setting [7]); 59% (inactive) in test [3] (setting [8]); 12.2% (inactive) in test [3] (at 50.0 µM); 14% (inactive) in test [4] (setting [7]); 41% (inactive) in test [4] (setting [8]); 3.45% (inactive) in test [4] (at 50.0 µM). The growth inhibition in test [5] (setting [7]) is 4% (inactive); in test [5] (setting [8]), 47% (inactive); in test [5] (at 50.0 µM), 7.65% (inactive); in test [6] (setting [7]), 9% (inactive); in test [6] (setting [8]) it was 56% (inactive); in test [6] (at 50.0 µM), 36.5% (inactive).

Consider `O=S(=O)(CC(Br)CCl)c1ccccc1` (configuration not stated), for which the growth inhibition in test [1] (setting [7]) was 2% (inactive); in test [1] (setting [8]) it was 72% (active); in test [1] (at 50.0 µM), 15.1% (inactive); in test [2] (setting [7]), 2% (inactive); in test [2] (setting [8]), 55% (inactive); in test [2] (at 50.0 µM), 31.3% (inactive). Moreover, the growth inhibition in test [3] (setting [7]) is -1% (inactive); in test [3] (setting [8]) it was 46% (inactive); in test [3] (at 50.0 µM), 40.5% (inactive); in test [4] (setting [7]), 4% (inactive); in test [4] (setting [8]), 17% (inactive); in test [4] (at 50.0 µM) it was -62.6% (inactive). In addition, the growth inhibition was 5% (inactive) in test [5] (setting [7]); 38% (inactive) in test [5] (setting [8]); 54.8% (inactive) in test [5] (at 50.0 µM); 13% (inactive) in test [6] (setting [7]); 76% (active) in test [6] (setting [8]); 57% (inactive) in test [6] (at 50.0 µM).

`NC1CCCCC1N.O=C([O-])c1ccc(N=Nc2cccc([N+](=O)[O-])c2)cc1O.O=C([O-])c1ccc(N=Nc2cccc([N+](=O)[O-])c2)cc1O.[Pt+4]`: the growth inhibition in test [1] (setting [7]) is 15% (inactive); in test [1] (setting [8]), 23% (inactive); in test [1] (at 50.0 µM) it was -2.95% (inactive); in test [2] (setting [7]), 18% (inactive); in test [2] (setting [8]), 36% (inactive); in test [2] (at 50.0 µM), -2.45% (inactive). In addition, the growth inhibition was -20% (inactive) in test [3] (setting [7]); 36% (inactive) in test [3] (setting [8]); 3% (inactive) in test [3] (at 50.0 µM); -8% (inactive) in test [4] (setting [7]); 20% (inactive) in test [4] (setting [8]); -18.6% (inactive) in test [4] (at 50.0 µM). The growth inhibition in test [5] (setting [7]) is 28% (inactive); in test [5] (setting [8]), 45% (inactive); in test [5] (at 50.0 µM), -19.4% (inactive); in test [6] (setting [7]), 25% (inactive); in test [6] (setting [8]), 34% (inactive); in test [6] (at 50.0 µM), 6.8% (inactive).

For the compound `CSCS(=O)C[C@H](CO)NC(=O)/C=C/c1c(C)[nH]c(=O)[nH]c1=O` (some centres not stated), the growth inhibition in test [1] (setting [7]) is 26% (inactive); in test [1] (setting [8]), 98% (active); in test [1] (at 50.0 µM), 84.5% (active); in test [2] (setting [7]), 26% (inactive); in test [2] (setting [8]), 86% (active); in test [2] (at 50.0 µM), 78.6% (active). The growth inhibition in test [3] (setting [7]) is 25% (inactive); in test [3] (setting [8]), 98% (active); in test [3] (at 50.0 µM) it was 83% (active); in test [4] (setting [7]), 32% (inactive); in test [4] (setting [8]), 95% (active); in test [4] (at 50.0 µM) it was 62.7% (inactive). The growth inhibition in test [5] (setting [7]) was 5% (inactive); in test [5] (setting [8]), 98% (active); in test [5] (at 50.0 µM), 88.7% (active); in test [6] (setting [7]), 25% (inactive); in test [6] (setting [8]), 98% (active); in test [6] (at 50.0 µM) it was 85.1% (active).

As for `Cc1c[nH]c(=O)n(CC(=O)C2CCC3C4CCC5=CC(=O)CCC5(C)C4CCC23C)c1=O` (configuration not stated), the growth inhibition in test [1] (setting [7]) was 11% (inactive); in test [1] (setting [8]), 30% (inactive); in test [1] (at 50.0 µM) it was 48.2% (inactive); in test [2] (setting [7]) it was 0% (inactive); in test [2] (setting [8]), -11% (inactive); in test [2] (at 50.0 µM), 43.6% (inactive). Further, the growth inhibition is -1% (inactive) in test [3] (setting [7]); 26% (inactive) in test [3] (setting [8]); 47.4% (inactive) in test [3] (at 50.0 µM); -1% (inactive) in test [4] (setting [7]); 4% (inactive) in test [4] (setting [8]); 46.6% (inactive) in test [4] (at 50.0 µM). The growth inhibition is 0% (inactive) in test [5] (setting [7]); 17% (inactive) in test [5] (setting [8]); 41.1% (inactive) in test [5] (at 50.0 µM); 1% (inactive) in test [6] (setting [7]); 20% (inactive) in test [6] (setting [8]); 43.3% (inactive) in test [6] (at 50.0 µM).

On to `CCC(CC)=NNc1ccc([N+](=O)[O-])cc1`, for which the growth inhibition is 7% (inactive) in test [1] (setting [7]); 96% (active) in test [1] (setting [8]); 98.4% (active) in test [1] (at 50.0 µM); 15% (inactive) in test [2] (setting [7]); 95% (active) in test [2] (setting [8]); 97.7% (active) in test [2] (at 50.0 µM). The growth inhibition in test [3] (setting [7]) is 8% (inactive); in test [3] (setting [8]), 97% (active); in test [3] (at 50.0 µM) it was 97.8% (active); in test [4] (setting [7]), 10% (inactive); in test [4] (setting [8]), 94% (active); in test [4] (at 50.0 µM), 95.3% (active). In addition, the growth inhibition in test [5] (setting [7]) was 4% (inactive); in test [5] (setting [8]), 42% (inactive); in test [5] (at 50.0 µM), 97.9% (active); in test [6] (setting [7]), 11% (inactive); in test [6] (setting [8]) it was 97% (active); in test [6] (at 50.0 µM) it was 97.2% (active).

For the compound `C=CC(c1ccccc1)[C@@]1(OC(C)=O)C(=O)C(=O)OC1C1COC(C)(C)O1` (some centres not stated), the growth inhibition in test [1] (setting [7]) was 62% (inactive); in test [1] (setting [8]), 98% (active); in test [1] (at 50.0 µM) it was 86.3% (active); in test [2] (setting [7]) it was 75% (active); in test [2] (setting [8]), 98% (active); in test [2] (at 50.0 µM), 77.7% (active). Further, the growth inhibition in test [3] (setting [7]) was 65% (inactive); in test [3] (setting [8]), 100% (active); in test [3] (at 50.0 µM) it was 88.3% (active); in test [4] (setting [7]), 30% (inactive); in test [4] (setting [8]), 94% (active); in test [4] (at 50.0 µM), 86.9% (active). Further, the growth inhibition in test [5] (setting [7]) was 84% (active); in test [5] (setting [8]), 100% (active); in test [5] (at 50.0 µM), 85.1% (active); in test [6] (setting [7]) it was 81% (active); in test [6] (setting [8]), 98% (active); in test [6] (at 50.0 µM), 90.4% (active).

As to `CCCCCC(C)C1=NC(C)(C)CC(C)O1` (configuration not stated), the growth inhibition is -153% (inactive) in test [1] (setting [7]); -154% (inactive) in test [1] (setting [8]); 5.85% (inactive) in test [1] (at 50.0 µM); -51% (inactive) in test [2] (setting [7]); -57% (inactive) in test [2] (setting [8]); -3.85% (inactive) in test [2] (at 50.0 µM). In addition, the growth inhibition is -64% (inactive) in test [3] (setting [7]); -68% (inactive) in test [3] (setting [8]); -0.45% (inactive) in test [3] (at 50.0 µM); -62% (inactive) in test [4] (setting [7]); -64% (inactive) in test [4] (setting [8]); 32.4% (inactive) in test [4] (at 50.0 µM). In addition, the growth inhibition was -73% (inactive) in test [5] (setting [7]); -81% (inactive) in test [5] (setting [8]); -3.2% (inactive) in test [5] (at 50.0 µM); -139% (inactive) in test [6] (setting [7]); -116% (inactive) in test [6] (setting [8]); 12.1% (inactive) in test [6] (at 50.0 µM).

For `CCCCc1ccc2c(c1)Nc1cc3ccccc3cc1N2`, the growth inhibition in test [1] (setting [7]) was -3% (inactive); in test [1] (setting [8]), 55% (inactive); in test [1] (at 50.0 µM), 86.3% (active); in test [2] (setting [7]), 1% (inactive); in test [2] (setting [8]), 26% (inactive); in test [2] (at 50.0 µM), 44.5% (inactive). The growth inhibition is 0% (inactive) in test [3] (setting [7]); 56% (inactive) in test [3] (setting [8]); 54.9% (inactive) in test [3] (at 50.0 µM); -13% (inactive) in test [4] (setting [7]); 30% (inactive) in test [4] (setting [8]); 33.4% (inactive) in test [4] (at 50.0 µM). For the same compound, the growth inhibition is 6% (inactive) in test [5] (setting [7]); 81% (active) in test [5] (setting [8]); 77.8% (active) in test [5] (at 50.0 µM); 7% (inactive) in test [6] (setting [7]); 59% (inactive) in test [6] (setting [8]); 95% (active) in test [6] (at 50.0 µM).
